Shown are actives, neighbours in structure and some others; about 1.5% of the full set was active somewhere.
BRCT PPI red: qHTS Assay for Inhibitors of BRCT-Phosphoprotein Interaction (Red Fluorophore); Breast cancer type 1 susceptibility protein (Homo sapiens), P38398; AID 892, 2007; Potency, µM (titrated, usually from 76.9 µM), actives largely listed as inhibitors; actives 0.03% (n = 75,000); BRCT-phosphopeptide binding, red fluorescence polarization
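Rhodamine-labelled pBACH1 10-mer (100 nM) bound to BRCT domain (100 nM) at pH 7.3; compounds incubated 12 min room temperature, polarization read. Free peptide defines full inhibition; unlabelled decapeptide titrated as control.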
Caspase-7 inhib: qHTS Assay for Allosteric/Competitive Inhibitors of Caspase-7. P55210. recombinant caspase-7, Ac-DEVD-AFC fluorescence rate. Potency, µM (titrated, usually from 57.5 µM), usual class: inhibitors. actives 0.02% (n = 75,000). AID 889, 2007; active = well fitted inhibition curve with a large enough effect in the main read-out, with a control signal flat, not every such curve was filed as active; inconclusive = small, poorly fitted or top-dose-only effect, or a change in a side signal
Casp1 inh: qHTS Assay for Allosteric/Competitive Inhibitors of Caspase-1 | P29466 | Potency, µM (highest dose often 57.5 µM), actives largely listed as inhibitors | actives 0.03% (n = 75,000) | Caspase-1 enzyme, Ac-WEHD-AFC fluorogenic rate
USP2a inhib: qHTS Assay for Inhibitors of Ubiquitin-specific Protease USP2a | actives 0.1% (n = 60,000) | Ubiquitin carboxyl-terminal hydrolase 2 (Homo sapiens), O75604 | Potency, µM (highest dose often 38.3 µM), usual class: inhibitors | USP2a enzymatic assay, qHTS inhibition; also: nearly all actives have a fitted effect of over 60% in size
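Coupled readout: USP2-cleaved Ub-PLA2 (20nM final) turns over NBD C6-HPC (20uM final), Ex 460nm/Em 535nm after 2.5 h, time-zero read flagging artifacts. Enzyme (20nM final, pH 8.0 Tris) given 30 min RT with compound first; NEM defines full inhibition.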
15-hLO inh: qHTS Assay for Inhibitors of 15-hLO (15-human lipoxygenase). purified 15hLO-1, xylenol orange hydroperoxide absorbance. Potency, µM (highest dose often 57.1 µM), usual class: inhibitors. actives 1.4% (n = 74,000). AID 887, 2007; also: nearly all actives have a fitted effect of over 55% in size
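Hydroperoxide formed from arachidonic acid (50 uM) by purified human 15hLO-1 (40 nM) oxidizes ferrous iron, and the ferric-xylenol orange complex is read at 573 versus 405 nm. Compounds were preincubated 15 min; reaction ran 6 min at room temperature.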
BRCT PPI green: qHTS Assay for Inhibitors of BRCT-Phosphoprotein Interaction (Green Fluorophore); Breast cancer type 1 susceptibility protein (Homo sapiens), P38398; BRCA1 BRCT-phosphopeptide binding, green fluorescence polarization; Potency, µM (doses to about 76.9 µM), usual class: inhibitors; actives 0.05% (n = 75,000)
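Compounds were incubated for 12 min at room temperature with a complex of 100 nM fluorescein-tagged pBACH1 decapeptide and 250 nM His-tagged BRCT protein. Buffer was phosphate pH 7.3 with EDTA, DTT and Tween 20. Disruption of binding lowers the polarization signal.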
Numbers stand for hits; i = inactive; ? = inconclusive; nt = no result given; [ ] = remark or other dose. Unless noted, calls follow the shape of the dose curve; as a rule, active = well fitted curve in the direction sought with a large enough effect; inconclusive = small, poorly fitted or top-dose-only effect, or another doubt; inactive = no such curve, though single readings can be large; an effect the other way counts as inactive or inconclusive.

SMILES | BRCT PPI red | Caspase-7 inhib | Casp1 inh | USP2a inhib | 15-hLO inh | BRCT PPI green
COc1ccc2nc3sc(C(=O)NCc4cccs4)c(N)c3cc2c1 | i | ? | nt | nt | 20µM | i
O=C1C[C@@H](O)[C@@H](O)[C@H]2[C@@H]3C(=O)N(c4cccc(Oc5ccccc5)c4)C(=O)[C@@H]3CC[C@H]12 | i[15.4 µM] | i[11.5 µM] | i[11.5 µM] | nt | i[11.4 µM] | i[15.4 µM]
Oc1cccc(C=NCc2ccccc2)c1O | i | i | i | nt | 5µM | i
Cc1sc2ccccc2[n+]1CCC(=O)O | i[15.4 µM] | i[11.5 µM] | i[11.5 µM] | nt | i[11.4 µM] | i[15.4 µM]
Nc1ncnc2oc(-c3ccco3)c(-c3ccco3)c12 | ? | ? | i | nt | 2.5µM | i
O=C1C(=O)N(Cc2ccc(Cl)c(Cl)c2)c2ccccc21 | i | i | i | nt | 10µM | i
O=C1O/C(=C\Br)CC[C@@H]1c1cccc2ccccc12 | i | i | i | i | ? | i
O=C1C(Cl)=C(NCCN2CCOCC2)C(=O)c2ncccc21 | i | i | 6.3µM | nt | ? | i
O=C(O[C@@H]1Cc2c(O)cc(O)cc2OC1c1ccc(O)c(O)c1)c1cc(O)c(O)c(O)c1 (some centres not stated) | i | i | i | ? | 6.3µM | i
O=c1cc(C(F)F)oc2c1ccc1ccccc12 | i | i | i | i | 13µM | i
N#CC1=C(N)S[C@H](C(=O)C23CC4CC(CC(C4)C2)C3)[C@H]1c1ccncc1 | i | i | i | i | 13µM | i
Cc1nnc(S(=O)(=O)c2ccc(N=Nc3c(N)nc(N)nc3N)cc2)s1 | i[15.4 µM] | i[11.5 µM] | i[11.5 µM] | nt | i[11.4 µM] | i[15.4 µM]
COC(=O)[C@H](C)NC(=O)C/C=C\[C@@H](C)CO | i[15.4 µM] | i[11.5 µM] | i[11.5 µM] | nt | i[11.4 µM] | i[15.4 µM]
O=C(/C=C/Nc1cccc(O)c1)c1ccccc1 | i | i | ? | i | 13µM | i
C1=C(c2ccccc2)CCN(c2ncnc3nc[nH]c23)C1 | i | i | i | nt | 25µM | i
COc1cc(C2NC(=O)NC(c3ccccc3)=C2C(C)=O)ccc1OCC(=O)O (configuration not stated) | i | ? | nt | i | 7.9µM | i
CCOC(=O)c1c(N2C(=O)C3C4C=CC(O4)C3C2=O)sc2c1CCCC2 (configuration not stated) | i | i | i | i | 7.9µM | i
O=C1C(Cl)=C(NC2CCc3ccccc32)C(=O)c2ncccc21 (configuration not stated) | i | ? | 1.6µM | nt | i | i
CCN1C(C)=C(C(=O)OC)C(c2ccccc2)N2C(=O)[C@@]3(C(=O)OC)O[C@@]12C1C(=O)N(C)C(=O)C13 (some centres not stated) | i[15.4 µM] | i[11.5 µM] | i[11.5 µM] | nt | i[11.4 µM] | i[15.4 µM]
COC(=O)c1ccc(C(=O)OC)c(N)c1 | i | ? | nt | i | i | i
CCOC(=O)C1=C(c2ccccc2)NC(=O)NC1c1ccc(OCC#N)c(OC)c1 (configuration not stated) | i | i | i | ? | i | i
c1ccc2c(c1)CCCC2NC1=NCCC1 (configuration not stated) | i | i | i | i | i | i
O=C(OC1Cc2c(O)cc(O)cc2OC1c1cc(O)c(O)c(O)c1-c1c(C2Oc3cc(O)cc(O)c3CC2OC(=O)c2cc(O)c(O)c(O)c2)cc(O)c(O)c1O)c1cc(O)c(O)c(O)c1 (configuration not stated) | i | i | i | ? | ? | i
COCCNC(=O)c1ccc(Cc2nc3ccccc3[nH]2)cc1 | i | i | i | nt | i | i
O=C(NCc1ccncc1)C12CC3CC(CC(C3)C1)C2 | i | i | i | i | i | i
COC(=O)C/C=C\[C@@H](C)[C@@H](/C=N\O[C@@H](C)CN1CCCc2nc(C)c(C)cc21)OC | i[15.4 µM] | i[11.5 µM] | i[11.5 µM] | nt | i[11.4 µM] | i[15.4 µM]
COC(=O)c1cc(Cc2ccc(N)c(C(=O)OC)c2)ccc1N | i | i | i | i | 25µM | i
Cc1nn(-c2nc3ccccc3s2)c(C)c1Oc1ccccc1O | i | i | i | i | 16µM | i

Source: PubChem (National Center for Advancing Translational Sciences (NCATS))
